# Test results reported in PubChem BioAssay (NCI).
# About 79,000 compounds went through this panel and 15% of them were active in at least one assay; those are over-represented in the sample as a whole. Values without a mark were called inactive. Activity calls are given as the source filed them. Rule as the data show it: active = growth inhibition above about 70%; inactive = the rest.
# Columns and labels:
# [1] = NCI Yeast Anticancer Drug Screen. Data for the rad50 strain (AID 155);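 also: 0% = growth of vehicle-only cultures of the same strain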; details: S. cerevisiae rad50 strain growth inhibition, active compounds read high
# Summary of the method: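 DNA repair mutant yeast, compound exposure, growth read-out; inhibition is taken relative to vehicle.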
# [2] = NCI Yeast Anticancer Drug Screen. Data for the mec2-1 strain (AID 157); details: S. cerevisiae mec2-1 strain, active compounds read high
# Summary of the method: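 Growth inhibition is read against vehicle-treated controls after compound exposure of the mec2-1 yeast strain, which is defective in DNA damage repair or cell cycle control.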
# [3] = NCI Yeast Anticancer Drug Screen. Data for the sgs1 mgt1 strain (AID 161);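 also: 0% = growth of cultures given vehicle only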; details: S. cerevisiae sgs1 mgt1 strain, active compounds read high
# Summary of the method: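 This yeast growth screen uses a strain with defined DNA-repair lesions; compound-treated growth is compared with vehicle-treated growth.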
# [4] = NCI Yeast Anticancer Drug Screen. Data for the cln2 rad14 strain (AID 165);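 also: 0% = growth equal to vehicle treated cultures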; details: S. cerevisiae cln2 rad14 strain, active compounds read high
# Summary of the method: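 Growth inhibition, relative to vehicle-treated controls, is the read-out. The test organism is a yeast strain with defined genetic alterations, cln2 rad14.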
# [5] = NCI Yeast Anticancer Drug Screen. Data for the bub3 strain (AID 167); details: S. cerevisiae bub3 mutant strain, active compounds read high
# Summary of the method: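 In this screen, a yeast mutant lacking normal mitotic checkpoint function is challenged with compound. Relative growth versus vehicle gives the inhibition value.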
# [6] = NCI Yeast Anticancer Drug Screen. Data for the mlh1 rad18 strain (AID 175); details: S. cerevisiae mlh1 rad18 strain growth inhibition, active compounds read high
# Summary of the method: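 Cells of a genetically altered yeast strain, deficient in DNA damage repair, were treated with compound. Their growth was then compared with that of vehicle-treated cultures to give inhibition.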
# [7] = at 5.0 µM (retest, dose inferred, filed as 0.5)
# [8] = at 50.0 µM (retest, dose inferred, filed as 5.0)
Structure (SMILES),"growth inhibition [1, 7]","growth inhibition [1, 8]",growth inhibition ([1]; at 50.0 µM),"growth inhibition [2, 7]","growth inhibition [2, 8]",growth inhibition ([2]; at 50.0 µM),"growth inhibition [3, 7]","growth inhibition [3, 8]",growth inhibition ([3]; at 50.0 µM),"growth inhibition [4, 7]","growth inhibition [4, 8]",growth inhibition ([4]; at 50.0 µM),"growth inhibition [5, 7]","growth inhibition [5, 8]",growth inhibition ([5]; at 50.0 µM),"growth inhibition [6, 7]","growth inhibition [6, 8]",growth inhibition ([6]; at 50.0 µM)
N#CC1=C(N)OC(c2ccccc2)=C(C#N)C1c1ccccc1 (configuration not stated),90% (active),99% (active),99.2% (active),97% (active),100% (active),99.5% (active),96% (active),100% (active),99.3% (active),98% (active),99% (active),99.2% (active),98% (active),99% (active),99.5% (active),97% (active),99% (active),99.3% (active)
CCCCCCCCCCCCNC(=O)OCC(C)O (configuration not stated) (tested in a mixture with another compound),95% (active),97% (active),98.2% (active),76% (active),93% (active),96.6% (active),96% (active),98% (active),98.9% (active),81% (active),88% (active),97.9% (active),84% (active),74% (active),99.4% (active),93% (active),91% (active),98.5% (active)
C=CCCCCCCCCC(=O)ON(Cc1ccc(O)c(OC)c1)C(=O)C(F)(F)F,3%,73% (active),70.7% (active),-7%,66%,84.3% (active),-8%,67%,89.2% (active),20%,61%,85.5% (active),-12%,40%,90.5% (active),7%,86% (active),85.9% (active)
Cc1c(Cl)ccc2c(C(O)CNCc3ccccc3)cc(-c3ccc(Cl)cc3)nc12 (configuration not stated),44%,95% (active),98.5% (active),58%,95% (active),91% (active),66%,92% (active),97.1% (active),17%,94% (active),93.8% (active),26%,95% (active),12.1%,59%,95% (active),96.5% (active)
O=[N+]([O-])C1CCC(C2=CSC3CCCCC3N2)CC1 (configuration not stated),12%,7%,34.6%,-16%,44%,57.5%,-9%,23%,38.8%,23%,31%,11.4%,0%,52%,67.8%,-1%,60%,18%
CC(C)C(O)C(C)C,5%,1%,83% (active),0%,-3%,-2.45%,-1%,0%,4.95%,4%,-1%,17.1%,1%,-7%,13.7%,4%,2%,49.5%
c1ccc(NN=C(c2ccccc2)c2ccccc2)cc1,-2%,76% (active),94.2% (active),-17%,55%,94.3% (active),7%,68%,95.8% (active),1%,63%,91.8% (active),12%,83% (active),93.8% (active),12%,91% (active),95.2% (active)
OCC(CCc1c[nH]c2ccccc12)c1c[nH]c2ccccc12 (configuration not stated),27%,99% (active),99.4% (active),5%,99% (active),99.3% (active),20%,100% (active),62%,5%,99% (active),99.5% (active),21%,100% (active),99.3% (active),11%,98% (active),99.3% (active)
O=C1C(=O)N(c2ccccc2)N=C1N=Nc1ccccc1,4%,33%,90.4% (active),8%,80% (active),86.7% (active),14%,63%,96.2% (active),2%,43%,41.8%,14%,73% (active),69%,14%,77% (active),56%
Cc1ccc(NC(=O)Oc2ccc(C(C)(C)C)cc2Br)cc1NC(=O)Oc1ccc(C(C)(C)C)cc1Br,8%,26%,40.1%,-4%,13%,60%,3%,14%,49.7%,2%,11%,19.9%,0%,28%,28.4%,4%,53%,79.2% (active)
Cc1ccc(S(=O)(=O)/C=C2\COc3ccccc3C2=O)cc1,51%,99% (active),99.2% (active),65%,99% (active),99.7% (active),90% (active),100% (active),99.2% (active),44%,99% (active),99% (active),77% (active),99% (active),99.5% (active),79% (active),99% (active),99.5% (active)
Cn1nc(-c2ccc3c(c2)OCO3)[n+]([O-])c2c(=O)n(C)c(=O)nc1-2,-2%,79% (active),99.2% (active),-7%,97% (active),99.7% (active),0%,98% (active),99.5% (active),-6%,97% (active),98.2% (active),-8%,96% (active),99.4% (active),-7%,97% (active),99.5% (active)
O/N=C(/CN1CCN(c2ccccc2)CC1)c1ccccc1,1%,-1%,45.4%,0%,-2%,-14.4%,-4%,-3%,10.7%,2%,1%,-68.2%,-2%,-2%,13.4%,1%,-4%,-3.8%
Cc1cc(N2C(=O)CCSC2=S)c([N+](=O)[O-])cc1C,32%,99% (active),99.3% (active),7%,99% (active),99.6% (active),60%,99% (active),99.5% (active),-5%,98% (active),98.5% (active),14%,99% (active),99.5% (active),65%,99% (active),99.4% (active)
COc1ccc(CCN2CC(=O)N3CSCC3C2=O)cc1OC (configuration not stated),6%,24%,66.7%,5%,16%,7.05%,9%,27%,34.8%,4%,27%,25.4%,3%,28%,21.8%,-1%,14%,37.2%
CCCCNC(=O)OCCN=C1c2ccccc2C(Br)C(Br)c2ccccc21 (configuration not stated),5%,37%,98.4% (active),2%,23%,98.5% (active),-5%,21%,97.3% (active),7%,20%,97.8% (active),9%,28%,97.8% (active),13%,74% (active),98.5% (active)
Cc1cccc(-c2nnc(-c3cccc(C)c3)o2)c1,39%,44%,54.8%,30%,43%,14.7%,19%,47%,63.6%,53%,33%,43.2%,54%,66%,55%,32%,44%,23.4%
CCN(CC)c1ccc(Cl)c2c1C(O)(C(C)C)C2(C)C (configuration not stated),-20%,96% (active),88.2% (active),9%,97% (active),92.4% (active),1%,97% (active),89.7% (active),24%,98% (active),89.3% (active),14%,98% (active),89.8% (active),17%,98% (active),87.5% (active)
COC(=O)C(=Cc1c[nH]c2ccccc12)C(=O)OC,-12%,0%,11.6%,4%,2%,30.3%,-1%,-6%,4.55%,-1%,-4%,16.3%,-3%,2%,10.6%,-18%,-17%,10.8%
